From PubChem
In the library only some 2.5% were active in any assay of this set; here they are far more common.
MEKK2mut PB1 HTS: MEK5 binding signal on mutant MEKK2 PB1, primary screen, biochemical, multiplex bead flow cytometry, Alexa488-MEK5. percent response, % at 10 µM. Alexa488-MEK5 binding to MEKK2 mutant. hit rate 0.35% among 290,000. AID 1530, 2009; in the data active = percent response above about 24%, passing the limit was not always enough
UBC13 polyUb: UBC13 polyubiquitin chain formation inhibitors, primary screen, biochemical, TR-FRET, uHTS; Ubiquitin-conjugating enzyme E2 N (Homo sapiens), P61088; inhibition, % at 20 µM; hit rate 0.47% among 330,000; AID 485273, 2010; in the data active = inhibition above about 45%, passing the limit was not always enough
Rce1 inh: yeast Rce1p protease inhibitors, primary screen, biochemical, fluorescence, cell-free homogeneous; yeast membranes, quenched prenylated peptide cleavage fluorescence; hit rate 0.27% among 290,000; AID 2563, 2010; calls only;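 active = fall in fluorescence gain of 50% or more versus controls, with final raw signal at or below 3038400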;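 note: plate controls were neutral control wells for no effect and wells lacking membranes for full effect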
MEKK2wt PB1 HTS: modulators of MEK5 binding to wildtype MEKK2, primary screen, biochemical, multiplex bead flow cytometry, Alexa488-MEK5. AID 1531, 2009. Mitogen-activated protein kinase kinase kinase 2 (Homo sapiens), Q9Y2U5. binding response (% of control), % at 10 µM. hit rate 1.1% among 290,000. Alexa488-MEK5 binding to MEKK2 WT; actives lie on both sides; in the data active = binding response below about 67% or above about 130%
MEKK3 PB1 HTS: modulators of MEKK3-MEK5 PB1 binding, primary screen, biochemical, wildtype MEKK3, multiplex bead flow cytometry, Alexa488-MEK5 | Mitogen-activated protein kinase kinase kinase 3 (Homo sapiens), Q99759 | bead-based flow cytometry, Alexa488-MEK5 binding to MEKK3; actives lie on both sides; 0 = blocked by unlabeled MEK5, 100 = vehicle | binding response (% of control), % at 10 µM | hit rate 1.4% among 290,000;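 active = binding response more than 3 SD above or below the average of its plate-row segment, actives on both sides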;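 note: Alexa488 bead fluorescence after subtracting the streptavidin-only scavenger bead signal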
Target sequence (Q99759 whole entry, looked up): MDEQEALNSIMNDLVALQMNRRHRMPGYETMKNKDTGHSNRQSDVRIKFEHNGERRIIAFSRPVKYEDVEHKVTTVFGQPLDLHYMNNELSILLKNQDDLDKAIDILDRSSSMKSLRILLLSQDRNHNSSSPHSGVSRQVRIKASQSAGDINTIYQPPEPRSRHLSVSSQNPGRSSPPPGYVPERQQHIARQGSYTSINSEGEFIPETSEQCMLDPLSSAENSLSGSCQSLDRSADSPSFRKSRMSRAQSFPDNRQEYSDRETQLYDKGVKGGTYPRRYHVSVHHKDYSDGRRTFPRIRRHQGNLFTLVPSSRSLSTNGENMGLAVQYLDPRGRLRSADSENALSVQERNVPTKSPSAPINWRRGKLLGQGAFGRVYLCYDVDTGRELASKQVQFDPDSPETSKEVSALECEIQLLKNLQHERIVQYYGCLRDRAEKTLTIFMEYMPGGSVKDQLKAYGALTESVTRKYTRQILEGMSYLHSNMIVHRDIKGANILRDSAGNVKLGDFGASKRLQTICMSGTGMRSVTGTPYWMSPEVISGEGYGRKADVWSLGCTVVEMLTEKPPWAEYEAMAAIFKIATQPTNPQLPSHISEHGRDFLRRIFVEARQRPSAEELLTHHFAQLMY
* = called active by the depositor; i = inactive; nt = no result shown; + = active, no number; [ ] = another dose, or the depositor's remark.

SMILES | MEKK2mut PB1 HTS | UBC13 polyUb | Rce1 inh | MEKK2wt PB1 HTS | MEKK3 PB1 HTS
O=S(=O)(c1ccccc1)c1cnc(-c2ccccc2)nc1N1CCCCC1 | 1 | 6 | i | 105 | 105
CCOc1ccc(N(CC(=O)N/N=C/c2cccnc2)S(C)(=O)=O)cc1 | -5 | -6 | i | 96 | 97
Nc1nonc1-n1nnc(C(=O)N/N=C/c2ccccc2)c1CSc1ccc(Cl)cc1 | -3 | 16 | + | 91 | 96
Cc1c(CN2CCC(C(=O)Nc3cccc(-c4cccc(Cl)c4)c3)CC2)cnn1C | 12 | 30 | i | 136* | 97
O=C(Nc1ccc(Oc2ncnc3cc(Cl)ccc23)nc1)c1cccs1 | -17 | -7 | i | 93 | 87
Cc1cc(C(=O)NCCc2ccccc2)c2cc(F)ccc2n1 | -9 | -6 | i | 92 | 109
Cc1c(CCC(=O)NCCCn2ccnc2)c(=O)oc2c(C)c3oc4c(c3cc12)CCCC4 | 5 | 53* | i | 113 | 100
Cc1ccc(-c2c(C(=O)N/N=C/c3cccc(Cl)c3)nnn2-c2nonc2N)cc1 | -1 | -1 | + | 135* | 112
Cc1ccc2sc(N(CCCN(C)C)C(=O)c3ccc(S(=O)(=O)N(C)Cc4ccccc4)cc3)nc2c1C | nt | 39 | i | nt | nt
CC1CCCCN1S(=O)(=O)c1ccc2[nH]c(=O)cc(C(=O)NCCCN3CCCCCC3)c2c1 (configuration not stated) | 20 | 12 | i | 143* | 103
COc1cccc2c(=O)c(C(=O)O)c[nH]c12 | -2 | 12 | + | 102 | 99
COc1ccc(NC(=O)CN2CCC(NC(=O)C3CCCCC3)CC2)cc1 | 3 | 4 | i | 106 | 105
COc1cc(NC(=O)CN2C(=O)COc3ccc(S(=O)(=O)N4CCOCC4)cc32)cc(OC)c1 | 2 | -1 | i | 102 | 100
CC1(C(=O)N(CC(=O)NC2CCCC2)Cc2ccccc2)CC(=O)N=C2C=CC=CN21 (configuration not stated) | 9 | 15 | + | 103 | 98
COc1ccc(-c2csc(NC(=O)c3ccccc3F)c2C(=O)O)cc1 | 2 | 0 | i | 105 | 104
O=c1c(-c2ccccc2)c(O)c2ccccc2n1-c1ccccc1 | 17 | 7 | + | 122 | 114
CCC(Cc1ccccc1)n1c(=S)[nH]c2ccccc2c1=O (configuration not stated) | + | 22 | i | nt | 136*
CC(C)OC(=O)c1c2c(n3ccccc13)C(=O)c1ccccc1C2=O | -46 | -23 | i | 35*[inhibitor] | 94
C#CCOCCOCCOCCNc1nc(N2CCN(C(=O)[C@H](CCCCN)n3cc(C(N)CC(C)C)nn3)CC2)nc(N2CCN(C(=O)[C@H](CCC(=O)O)n3cc(C(N)[C@H](C)CC)nn3)CC2)n1 (some centres not stated) | 10 | 4 | i | 107 | 104
CCN(CCNC(=O)C1CCN(S(=O)(=O)c2c(C)noc2C)CC1)c1ccccc1 | 5 | 1 | i | 101 | 102
Cc1ccc(S(=O)(=O)N2CCCC(C(=O)NC3CC3)C2)cc1 (configuration not stated) | -2 | -5 | i | 101 | 101
CCN(CC)CCN(C(=O)c1ccc2ccccc2c1)c1nc2ccc(F)cc2s1 | 6 | 10 | + | 114 | 99
CSc1ccccc1NC(=O)CSc1nnc(CNC(=O)c2ccccc2F)n1C | -1 | 2 | i | 97 | 97
CCOC(=O)N1CCN(C(=O)c2ccc3c(c2)N(CC)CCS3)CC1 | 13 | 34 | i | 115 | 111
S=C(Nc1ccc(Cl)cc1)c1nc2ccccc2[nH]1 | 0 | -14 | i | 110 | 128*
SMILES | MEKK2mut PB1 HTS | UBC13 polyUb | Rce1 inh | MEKK2wt PB1 HTS | MEKK3 PB1 HTS
S=c1nc[nH]c2c1cnn2-c1ccccc1 | -6 | 10 | + | 99 | 91
Oc1cccc(C(O)CNCc2ccc(-c3ccccc3)cc2)c1 (configuration not stated) | 2 | 15 | i | 128 | 105
Cc1nn2c(Nc3ccccc3)c3c(nc2c1-c1ccccc1)CCC3 | 2 | 20 | i | 113 | 176*
Cc1cc(NC(=O)c2cc(Cl)ccc2Cl)no1 | 5 | 4 | i | 106 | 106
Oc1ccc(-c2nc3ccccc3s2)c(O)c1 | 2 | 33 | i | -2.0* | 93
Nc1nc2n[nH]nc2c(=O)[nH]1 | 4 | -2 | + | 105 | 106
O=C(COc1ccc2ccc(=O)oc2c1)NCCc1c[nH]c2ccc(F)cc12 | -14 | 2 | + | 90 | 95
CN(C)CCOc1ccc(C(C)(C)c2ccccc2)cc1 | 13 | -5 | i | 110 | 107
N/C(Cc1ccc([N+](=O)[O-])cc1)=N\OC(=O)c1ccc2ccccc2c1 | 3 | 4 | + | 100 | 102
S=c1[nH]nc(-c2ccccc2)o1 | 7 | -3 | + | 100 | 100
N/C(=C\C(=O)c1cc(Cl)ccc1O)C(Cl)(Cl)Cl | 3 | 11 | i | -3.0* | 103
CCN(c1ccccc1)S(=O)(=O)c1ccc(Cl)c(NC(=O)CSc2nnc(C)s2)c1 | 1 | -4 | i | 102 | 101
CCN(CC)CCN(Cc1cc2cc3c(cc2[nH]c1=O)OCO3)C(=S)NCc1ccco1 | 2 | 4 | + | 108 | 105
Cc1nn2c(NC(C)C)c3c(nc2c1-c1ccccc1)CCC3 | 0 | 6 | i | 98 | 98
CN(CC(=O)Nc1cccc(F)c1)C(=O)c1cc([N+](=O)[O-])ccc1N1CCCCC1 | nt | -1 | i | nt | nt
CN(CCCC[C@H](CNCc1ccc(-c2ccccc2)cc1)N1C[C@H](c2ccccc2)N(CCc2ccc(Cl)c(Cl)c2)C(=O)C1=O)Cc1ccc(-c2ccccc2)cc1 | 78* | nt | nt | 228* | 113
CCn1cc(C(=O)N[C@H](C)c2ccccc2)c(=O)c2cc(F)c(N3CCN(C)CC3)cc21 | 16 | 19 | + | 109 | 102
COc1ccc(/C=C2\Sc3ccc(C(=O)NCCCN4CCCC4)cc3N(C)C2=O)cc1OC | 35* | 28 | i | 202* | 107
COC(=O)CCC(=O)OC1(C)C(=O)C2=CN(CCCCO)C(c3ccc(OC)cc3)=CC2=C(Br)C1=O (configuration not stated) | -6 | -102 | i | 85 | 92
Cc1[nH]c2ccccc2c1/C=N/Nc1ccc([N+](=O)[O-])cc1 | 43 | nt | i | 24* | 91
